# Data reported in PubChem BioAssay (NCATS).
# Unmarked numbers belong to inactive results. Records with an inconclusive call do not appear. A call without a number means that no potency is given here. Active and inactive are the calls of the source. Unless noted, calls come from the whole dose curve; as a rule, active = well fitted curve in the direction sought with a large enough effect; inconclusive = small, poorly fitted or top-dose-only effect, or another doubt; inactive = no such curve, though single readings can be large; an effect the other way counts as inactive or inconclusive.
# Columns and labels:
# [1] = system: Zika virus NS2B-NS3 protease (linked construct); assay: Confirmatory screen NINDS AMC qHTS for Zika virus inhibitors (AID 1347152); note: nearly all actives have a fitted effect of over 70% in size; note: potency is the fitted concentration of half-maximal effect;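 for activity change, negative = inhibition: AMC fluorescence gain from cleaved Bz-Nle-KRR-AMC substrate over 15 min; top concentration of the series differs between compounds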
# In short: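 In this dose-response qHTS, AMC release from 10 microM Bz-Nle-KRR-AMC by 1 nM linked protease is measured over 15 minutes (about 20% conversion) at pH 8.0. Percent inhibition is fitted to a 4-parameter Hill curve.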
# [2] = system: Zika virus NS2B-NS3 protease (unlinked complex); assay: Confirmatory screen GU AMC qHTS for Zika virus inhibitors (AID 1347153); note: nearly all actives have a fitted effect of over 70% in size;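 for potency: enzyme at 25 nM with substrate at 10 µM below its Km of 18.3 µM; potency is the fitted concentration of half-maximal effect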
# In short: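 Compounds were preincubated 15 min at room temperature with 25 nM noncovalent NS2B-NS3 protease at pH 8.0; AMC substrate added at 10 microM and 15-min fluorescence gain (340/450 nm) converted to percent inhibition, fitted 4-parameter.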
# [3] = Confirmatory screen NINDS Rhodamine qHTS for Zika virus inhibitors (AID 1347161); note: nearly all actives have a fitted effect of over 60% in size; note: potency is the fitted concentration of half-maximal effect;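 for activity change, negative = inhibition: purified Zika NS2B-NS3 protease with linked NS2B cofactor domain and Rhodamine110 peptide substrate; series mostly up to about 110 µM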
# In short: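 Kinetic fluorescence (Ex 480 nm, Em 540 nm) over 15 min with 1.5 microM Rhodamine110 peptide and 25 nM linked protease.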
# [4] = Vero cells viability qHTS for Zika virus inhibitors (AID 1347167)
# In short: (§1)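 Luminescent ATP readout (CellTiter Glo) after 30 min at 37 degrees C gives viability; cells in DMEM + 4% FBS were treated 24 to 48 hours with compound, following overnight attachment.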
# [5] = HepG2 cells viability qHTS for Zika virus inhibitors (AID 1347168)
# In short: as §1
# Furin (Homo sapiens) = Furin (Homo sapiens) (UniProt P09958); assay: Furin counterscreen qHTS for Zika virus inhibitors (AID 1347149); note: nearly all actives have a fitted effect of over 70% in size; note: potency is the fitted concentration of half-maximal effect;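 for activity change, negative = inhibition: purified recombinant full-length human furin enzyme at 5 nM; fluorescence gain from furin cutting a BOC-RVRR-AMC peptide substrate over 15 min; top concentration of the series differs between compounds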
# In short: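 Counterscreen measures cleavage of 2 microM BOC-RVRR-AMC, below its ~15 microM Km, by 5 nM full-length human furin at pH 7.0 after a 15-min compound preincubation. Inhibition derives from the 15-min fluorescence increase at 37C.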
# [6] = Tertiary RLuc qRT-PCR qHTS assay for Zika virus inhibitors (AID 1347169); note: nearly all actives have a fitted effect of over 55% in size; note: potency is the fitted concentration of half-maximal effect; for activity change, negative = inhibition: top concentration of the series differs between compounds
# In short: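 Orthogonal cell-based infection assay using recombinant ZIKV-RLuc (Cambodian) in Vero cells; compound added prior to virus at MOI 1-2. Incubation lasts 48-72 hrs at 37 degrees C before live-cell Renilla substrate is added and luminescence measured.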
# [7] = Primary qHTS for small molecule stabilizers of the endoplasmic reticulum resident proteome: Secreted ER Calcium Modulated Protein (SERCaMP) assay (AID 1508630)
# In short: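 The SH-SY5Y reporter protocol was run at 3 concentrations up to 38.3 uM (primary) or 11 concentrations (follow-up): 16 h compound, 100 nM thapsigargin for 4 h, then extracellular luciferase luminescence.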
# [8] = target: Glucocorticoid receptor (Homo sapiens) (UniProt P04150); assay: GR-GFP Redistribution (AID 450;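 active = compounds whose dose series gives a full or clear partial fitted curve of increased nuclear translocation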; note: potency is the fitted concentration of half-maximal effect); settings: U2OS GR-GFP nuclear translocation, laser cytometry, 2 h
# [9] = target: Glucocorticoid receptor (Homo sapiens) (UniProt P04150); assay: GR-EFC Redistribution (AID 451; calls by dose curve; note: potency is the fitted concentration of half-maximal effect); settings: CHO-K1 GR-EFC translocation, beta-gal luminescence, 2 h
# In short: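 Translocation of GR-ED fusion to nuclear EA restores b-gal, read by luminescence after 1 h room-temperature detection. Engineered CHO-K1 biosensor cells, 1,000/well, exposed 2 h at 37 C to titrations up to 46 uM final.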
# [10] = target: Cytochrome P450 3A4 (Homo sapiens) (UniProt P08684); assay: qHTS Assay for Activators of Cytochrome P450 3A4 (AID 885); note: nearly all actives have a fitted effect of over 65% in size
# In short: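 Luminescent readout of luciferin formed from 25 uM Luciferin-PPXE (KM level) by 20 nM CYP3A4 in 200 mM KPO4, with 60 min NADPH-driven reaction at room temperature after 10 min compound exposure. Ketoconazole (57 uM) defined 100% inhibition.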
# [11] = target: DNA dC->dU-editing enzyme APOBEC-3G (Homo sapiens) (UniProt Q9HC16); assay: qHTS for inhibitors of Vif-A3G interactions: Validation (AID 588379)
# In short: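 Yellow fluorescence (Ex 488, Em 500-530) of Vif-coexpressing HeLa A3G-eYFP cells, scanned by Acumen cytometer, reports blocked A3G degradation. Cells plated at 700/well overnight at 37 deg C before compound addition, then a further overnight compound incubation at 37 deg C.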
# [12] = system: Zika virus NS2B-NS3 protease (linked); assay: 384 well plate NINDS AMC confirmatory qHTS for Zika virus inhibitors (AID 1347163); note: potency is the fitted concentration of half-maximal effect; nearly all actives have a fitted effect of over 50% in size
# In short: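 Enzyme (5, 30 or 60 nM final) first met test compounds for ~15 min. The AMC-tagged peptide Ac-VKTGKR-AMC followed at 30 microM. Fluorescence was then recorded at 25 min and scaled against no-enzyme and no-inhibitor wells.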
# [13] = system: Zika virus NS2B-NS3 protease (linked construct); assay: 384 well plate NINDS Rhodamine confirmatory qHTS for Zika virus inhibitors (AID 1347164); note: potency is the fitted concentration of half-maximal effect; nearly all actives have a fitted effect of over 65% in size
# In short: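 Compounds are incubated about 15 minutes with linked protease (5, 30 or 60 nM final). Rhodamine 110-tagged Ac-LKRR substrate (10 microM final) is added and fluorescence measured after 25 minutes.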
# [14] = target: Rap guanine nucleotide exchange factor 3 (Homo sapiens) (UniProt O95398); assay: Confirmatory qHTS for agonist of cAMP-regulated guanine nucleotide exchange factor 3 (EPAC1) (AID 1645881);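 note: EPAC1 catalysed release of BODIPY-GDP from Rap1B seen as fluorescence loss; nearly all actives have a fitted effect of over 75% in size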
# [15] = target: Rap guanine nucleotide exchange factor 4 (Homo sapiens) (UniProt Q8WZA2); assay: Confirmatory qHTS for agonist of cAMP-regulated guanine nucleotide exchange factor 4 (EPAC2) (AID 1645884);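 note: nucleotide exchange releases bodipy-GDP from Rap1 and this lowers its fluorescence; nearly all actives have a fitted effect of over 65% in size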
# [16] = target: Rap guanine nucleotide exchange factor 4 (Homo sapiens) (UniProt Q8WZA2); assay: Confirmatory qHTS for antagonist of cAMP-regulated guanine nucleotide exchange factor 4 (EPAC2) (AID 1645885); note: potency is the fitted concentration of half-maximal effect; nearly all actives have a fitted effect of over 25% in size
# [17] = target: Cytochrome P450 1A2 (Homo sapiens) (UniProt P05177); assay: p450-cyp1a2 (AID 410; calls by dose curve; note: potency is the fitted concentration of half-maximal effect)
# In short: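 20nM CYP1A2, 100uM Luciferin-ME (=Km), 100mM KPO4; cpd 10 min RT; +NADPH regen, 60 min RT; stop/detect 20 min; luminescence. Normalized to furafylline 57 uM = full inhibition.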
# [18] = target: Mitogen-activated protein kinase 10 (Mus musculus) (UniProt Q61831); assay: JNK3 AlphaScreen Assay (AID 530; active = well fitted curve in either direction with a large enough effect, not every such curve was filed as active;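 note: kinase came from lysate of stimulated human HepG2 cells; potency is the fitted concentration of half-maximal effect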)
# In short: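 Kinase buffer: 20 mM Tris-HCl pH 7.6, 10 mM MgCl2, 1 mM DTT, 0.1 mM Na3VO4, 0.01% Tween-20; ATP 10 uM. Substrate biotin-GST-cJun(1-79), enzyme from activated HepG2 lysates. Detection by Ser73 phospho-antibody AlphaScreen.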
# [19] = target: Cytochrome P450 2D6 (Homo sapiens) (UniProt P10635); assay: qHTS Assay for Inhibitors and Substrates of Cytochrome P450 2D6 (AID 891); note: potency is the fitted concentration of half-maximal effect; nearly all actives have a fitted effect of over 60% in size
# In short: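 Luminescent read-out of luciferin formed by 5 nM human CYP2D6 demethylating 30 uM Luciferin-ME EGE (Km level) over 60 min at room temperature after NADPH regeneration addition. Data normalized to full inhibition by 1.43 uM quinidine.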
# [20] = target: Cytochrome P450 2C19 (Homo sapiens) (UniProt P33261); assay: qHTS Assay for Inhibitors and Substrates of Cytochrome P450 2C19 (AID 899); note: potency is the fitted concentration of half-maximal effect; nearly all actives have a fitted effect of over 60% in size
# In short: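 Luminescence readout of luciferin formed from 10uM Luciferin-H EGE (KM level) by 5 nM CYP2C19 in 50mM KPO4. 60 min NADPH-driven reaction at 37C after 10 min compound preincubation; data scaled to 57uM ketoconazole inhibition.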
# [21] = target: Rap guanine nucleotide exchange factor 3 (Homo sapiens) (UniProt O95398); assay: Confirmatory qHTS for antagonist of cAMP-regulated guanine nucleotide exchange factor 3 (EPAC1) (AID 1645880); note: potency is the fitted concentration of half-maximal effect; nearly all actives have a fitted effect of over 55% in size
# In short: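 Released BODIPY-GDP fluoresces less than Rap1-bound BODIPY-GDP; the signal is followed at 480/540 nm at 5-min intervals over 30 min, after 5 min at room temperature. Reactions contain 100 nM EPAC1, 250 nM RAP1B-BODIPY-GDP and 50 uM GDP; results are normalized to ATA and DMSO.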
# [22] = target: Glutathione peroxidase 1 (Homo sapiens) (UniProt P07203); assay: Primary qHTS Assay for Inhibitors of Recombinant Selenoprotein Glutathione Peroxidase 1 (GPX1) (AID 1845191); note: nearly all actives have a fitted effect of over 65% in size
# In short: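 NADPH consumption tracked by fluorescence at 340/450 nm between t=0 and t=15 min, room temperature. Final mix: 10 nM GPX1, 100 nM glutathione reductase, 1 mM GSH, 0.5 mM NADPH, 0.5 mM cumene hydroperoxide, 0.01% BSA; 30 min compound–enzyme preincubation.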
# [23] = system: Zika virus NS2B-NS3 protease; assay: Primary screen GU AMC qHTS for Zika virus inhibitors (AID 1347154); note: nearly all actives have a fitted effect of over 70% in size
# In short: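 Fluorogenic AMC-substrate cleavage by noncovalent NS2B-NS3 protease complex (25 nM, pH 8.0 Tris buffer with Tween 20) followed for 15 minutes at room temperature (~20% conversion). Percent inhibition from ex340/em450 signal change, fitted by 4-parameter Hill equation.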
# Chain of Glucocorticoid receptor (Homo sapiens) (P04150 whole entry, looked up, the tested form may be a part): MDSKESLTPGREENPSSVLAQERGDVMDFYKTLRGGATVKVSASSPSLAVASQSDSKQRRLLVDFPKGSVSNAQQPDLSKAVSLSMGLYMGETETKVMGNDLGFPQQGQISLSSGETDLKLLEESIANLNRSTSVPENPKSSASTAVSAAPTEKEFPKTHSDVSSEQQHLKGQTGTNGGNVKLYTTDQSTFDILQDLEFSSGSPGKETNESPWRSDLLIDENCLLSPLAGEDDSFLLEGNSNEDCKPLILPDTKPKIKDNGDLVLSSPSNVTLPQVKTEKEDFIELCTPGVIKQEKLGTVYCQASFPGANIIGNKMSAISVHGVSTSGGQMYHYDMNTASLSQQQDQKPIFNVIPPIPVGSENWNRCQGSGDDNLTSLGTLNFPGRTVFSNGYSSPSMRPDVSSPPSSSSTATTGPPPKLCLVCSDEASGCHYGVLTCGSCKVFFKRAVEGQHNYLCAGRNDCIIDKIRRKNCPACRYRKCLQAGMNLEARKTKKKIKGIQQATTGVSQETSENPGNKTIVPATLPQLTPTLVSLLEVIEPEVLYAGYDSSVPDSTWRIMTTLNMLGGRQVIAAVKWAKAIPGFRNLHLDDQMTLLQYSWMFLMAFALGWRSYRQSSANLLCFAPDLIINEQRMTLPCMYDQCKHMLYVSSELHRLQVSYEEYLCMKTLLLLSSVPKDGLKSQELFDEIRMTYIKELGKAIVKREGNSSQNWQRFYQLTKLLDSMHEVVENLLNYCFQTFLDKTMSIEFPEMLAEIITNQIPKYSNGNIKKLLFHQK
# Chain of Furin (Homo sapiens) (P09958 whole entry, looked up): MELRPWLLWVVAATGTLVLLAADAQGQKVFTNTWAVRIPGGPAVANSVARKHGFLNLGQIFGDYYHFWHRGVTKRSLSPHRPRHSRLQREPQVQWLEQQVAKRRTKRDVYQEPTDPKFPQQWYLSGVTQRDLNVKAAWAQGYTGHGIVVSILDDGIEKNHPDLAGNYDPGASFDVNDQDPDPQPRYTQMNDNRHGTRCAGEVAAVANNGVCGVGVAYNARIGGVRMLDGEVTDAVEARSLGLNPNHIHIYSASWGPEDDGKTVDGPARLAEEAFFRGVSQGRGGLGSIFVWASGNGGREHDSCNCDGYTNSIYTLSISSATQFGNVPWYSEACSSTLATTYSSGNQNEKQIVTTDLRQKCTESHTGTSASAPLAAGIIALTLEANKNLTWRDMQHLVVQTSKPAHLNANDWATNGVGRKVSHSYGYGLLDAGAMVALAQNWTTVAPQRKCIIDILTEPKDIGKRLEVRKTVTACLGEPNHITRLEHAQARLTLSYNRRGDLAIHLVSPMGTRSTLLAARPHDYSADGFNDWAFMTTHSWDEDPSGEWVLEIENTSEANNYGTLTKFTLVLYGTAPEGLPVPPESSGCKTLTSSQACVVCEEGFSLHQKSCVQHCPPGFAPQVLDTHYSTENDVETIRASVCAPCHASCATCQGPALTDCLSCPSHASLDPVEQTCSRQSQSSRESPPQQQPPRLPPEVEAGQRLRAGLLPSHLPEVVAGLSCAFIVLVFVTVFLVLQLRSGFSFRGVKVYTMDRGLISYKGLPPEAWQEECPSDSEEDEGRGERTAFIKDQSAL
# Chain of Rap guanine nucleotide exchange factor 3 (Homo sapiens) (O95398 whole entry, looked up): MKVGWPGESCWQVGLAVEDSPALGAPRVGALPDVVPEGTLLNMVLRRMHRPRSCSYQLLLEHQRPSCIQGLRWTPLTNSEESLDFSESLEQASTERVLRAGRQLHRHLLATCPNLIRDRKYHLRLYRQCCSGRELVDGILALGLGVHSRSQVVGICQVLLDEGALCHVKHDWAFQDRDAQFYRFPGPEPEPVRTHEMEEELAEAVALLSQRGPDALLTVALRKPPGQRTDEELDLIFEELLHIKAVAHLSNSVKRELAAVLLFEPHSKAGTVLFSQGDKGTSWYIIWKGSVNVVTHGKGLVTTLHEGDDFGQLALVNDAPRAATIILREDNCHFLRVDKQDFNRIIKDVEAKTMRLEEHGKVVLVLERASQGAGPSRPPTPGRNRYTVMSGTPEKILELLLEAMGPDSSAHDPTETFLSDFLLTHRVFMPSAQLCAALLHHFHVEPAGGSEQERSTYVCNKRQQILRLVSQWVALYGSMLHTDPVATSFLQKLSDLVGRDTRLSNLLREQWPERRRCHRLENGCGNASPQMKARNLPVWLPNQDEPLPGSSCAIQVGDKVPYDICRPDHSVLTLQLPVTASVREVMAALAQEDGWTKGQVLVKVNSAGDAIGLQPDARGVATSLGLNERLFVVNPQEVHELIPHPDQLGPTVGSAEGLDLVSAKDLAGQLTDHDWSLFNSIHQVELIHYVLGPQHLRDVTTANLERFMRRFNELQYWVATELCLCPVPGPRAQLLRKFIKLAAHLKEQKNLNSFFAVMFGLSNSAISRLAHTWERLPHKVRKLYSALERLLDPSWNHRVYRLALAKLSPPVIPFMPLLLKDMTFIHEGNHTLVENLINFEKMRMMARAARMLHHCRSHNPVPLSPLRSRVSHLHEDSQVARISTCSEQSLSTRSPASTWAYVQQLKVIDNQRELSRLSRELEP
# Chain of Rap guanine nucleotide exchange factor 4 (Homo sapiens) (Q8WZA2 whole entry, looked up): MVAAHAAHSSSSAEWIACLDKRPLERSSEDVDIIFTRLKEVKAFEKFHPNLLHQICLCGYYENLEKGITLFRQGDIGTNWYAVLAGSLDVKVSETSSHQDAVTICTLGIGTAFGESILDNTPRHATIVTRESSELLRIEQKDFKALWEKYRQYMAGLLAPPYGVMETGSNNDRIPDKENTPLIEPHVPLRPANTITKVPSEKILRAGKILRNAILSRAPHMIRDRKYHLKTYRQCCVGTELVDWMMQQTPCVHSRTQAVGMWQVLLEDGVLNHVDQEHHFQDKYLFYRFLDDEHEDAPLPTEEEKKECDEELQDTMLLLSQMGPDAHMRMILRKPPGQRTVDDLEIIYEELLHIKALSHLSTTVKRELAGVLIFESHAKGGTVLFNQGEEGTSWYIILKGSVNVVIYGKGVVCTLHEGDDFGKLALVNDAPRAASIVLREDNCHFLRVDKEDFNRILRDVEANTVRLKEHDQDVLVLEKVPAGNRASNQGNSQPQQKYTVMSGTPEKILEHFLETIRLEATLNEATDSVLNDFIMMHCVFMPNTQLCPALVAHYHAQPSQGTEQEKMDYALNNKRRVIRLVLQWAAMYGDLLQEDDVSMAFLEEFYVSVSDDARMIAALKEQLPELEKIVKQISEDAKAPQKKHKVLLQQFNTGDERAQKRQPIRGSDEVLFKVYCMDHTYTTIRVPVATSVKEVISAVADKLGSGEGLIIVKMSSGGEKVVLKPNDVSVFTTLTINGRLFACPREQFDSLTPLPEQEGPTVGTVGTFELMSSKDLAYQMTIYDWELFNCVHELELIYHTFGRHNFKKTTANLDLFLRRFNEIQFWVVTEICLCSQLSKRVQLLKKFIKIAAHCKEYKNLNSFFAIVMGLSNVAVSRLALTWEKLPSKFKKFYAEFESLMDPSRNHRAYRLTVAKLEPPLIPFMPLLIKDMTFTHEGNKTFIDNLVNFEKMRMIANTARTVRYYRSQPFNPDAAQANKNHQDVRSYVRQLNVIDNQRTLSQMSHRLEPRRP
# Chain of DNA dC->dU-editing enzyme APOBEC-3G (Homo sapiens) (Q9HC16 whole entry, looked up): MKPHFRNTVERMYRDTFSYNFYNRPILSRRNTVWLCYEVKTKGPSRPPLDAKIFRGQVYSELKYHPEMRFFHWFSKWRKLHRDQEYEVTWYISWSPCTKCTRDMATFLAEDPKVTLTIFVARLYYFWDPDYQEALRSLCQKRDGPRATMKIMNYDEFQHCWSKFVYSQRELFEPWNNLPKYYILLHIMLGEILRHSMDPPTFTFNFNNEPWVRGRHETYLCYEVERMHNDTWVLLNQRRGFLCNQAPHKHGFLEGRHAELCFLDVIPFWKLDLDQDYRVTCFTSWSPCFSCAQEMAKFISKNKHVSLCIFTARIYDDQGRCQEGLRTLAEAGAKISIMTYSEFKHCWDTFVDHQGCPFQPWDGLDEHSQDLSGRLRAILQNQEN
# Chain of Cytochrome P450 3A4 (Homo sapiens) (P08684 whole entry, looked up): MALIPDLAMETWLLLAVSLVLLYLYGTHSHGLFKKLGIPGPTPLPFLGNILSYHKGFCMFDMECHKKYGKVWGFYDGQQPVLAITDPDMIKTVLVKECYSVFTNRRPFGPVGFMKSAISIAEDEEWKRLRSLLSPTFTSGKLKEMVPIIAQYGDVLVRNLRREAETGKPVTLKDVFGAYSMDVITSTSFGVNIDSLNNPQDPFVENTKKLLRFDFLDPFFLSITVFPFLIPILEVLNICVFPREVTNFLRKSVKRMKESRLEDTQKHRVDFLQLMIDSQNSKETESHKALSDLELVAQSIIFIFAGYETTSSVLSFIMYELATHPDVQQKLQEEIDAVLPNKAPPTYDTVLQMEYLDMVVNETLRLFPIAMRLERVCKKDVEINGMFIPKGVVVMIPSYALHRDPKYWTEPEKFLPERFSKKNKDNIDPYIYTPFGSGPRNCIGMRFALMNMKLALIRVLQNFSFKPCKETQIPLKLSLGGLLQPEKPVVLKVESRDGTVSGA
# Chain of Cytochrome P450 2C19 (Homo sapiens) (P33261 whole entry, looked up): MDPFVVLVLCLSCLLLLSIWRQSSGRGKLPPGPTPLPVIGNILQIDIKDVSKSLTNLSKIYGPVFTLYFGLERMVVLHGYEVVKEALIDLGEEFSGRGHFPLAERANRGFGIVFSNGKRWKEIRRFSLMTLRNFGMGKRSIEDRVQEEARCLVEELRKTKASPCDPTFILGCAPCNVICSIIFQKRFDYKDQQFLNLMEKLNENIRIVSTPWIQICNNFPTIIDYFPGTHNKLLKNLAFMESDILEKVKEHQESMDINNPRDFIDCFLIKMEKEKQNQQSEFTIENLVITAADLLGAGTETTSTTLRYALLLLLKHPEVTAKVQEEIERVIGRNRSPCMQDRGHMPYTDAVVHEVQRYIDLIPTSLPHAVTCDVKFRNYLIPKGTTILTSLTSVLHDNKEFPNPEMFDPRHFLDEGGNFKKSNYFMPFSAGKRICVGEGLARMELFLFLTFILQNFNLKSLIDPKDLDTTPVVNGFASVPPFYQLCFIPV
smiles,measurement,setting,value
CCOC(=O)O[C@H](C)OC(=O)C1N2C(=O)[C@H](NC(=O)[C@H](N)c3ccccc3)C2SC1(C)C (stereo not given in full),Potency,[1],inactive
same,Potency,[2],inactive
same,Potency,[3],inactive
same,Potency,[4],inactive
same,Potency,[5],inactive
O=C(COc1ccccc1)Nc1ccc(C(=O)OCc2cc(=O)n3nc(C4CC4)sc3n2)cc1,Potency,Furin (Homo sapiens),inactive
same,Potency,[3],inactive
same,Potency,[6],inactive
COc1ccccc1N1CCN(CCn2c(=O)c3c(c4ccccc4n3C)n(C)c2=O)CC1,Potency,[1],27.1 µM (active)
same,Potency,[2],24.1 µM (active)
same,Potency,[4],inactive
same,Potency,[5],inactive
same,Potency,[6],inactive
same,Potency,[7],inactive
CC1OC(OC2C(O)CC(OC3C(O)CC(OC4CCC5(C)C(CCC6C5CC(O)C5(C)C(C7=CC(=O)OC7)CCC65O)C4)OC3C)OC2C)CC(O)C1O (stereo not given),Potency,Furin (Homo sapiens),inactive
same,Potency,[4],inactive
same,Potency,[5],inactive
same,Potency,[6],0.214 µM (active)
Cc1cc(C)cc(C(=O)N(C)[C@H](Cc2ccc(-c3ccccc3)cc2)C(=O)N[C@@H](Cc2c[nH]c3ccccc23)C(=O)O)c1,Potency,[8],> 46 µM
same,Potency,[9],> 46 µM
same,Potency,[10],inactive
same,Potency,[11],inactive
same,Potency,[1],9.61 µM (active)
same,Potency,[2],19.2 µM (active)
same,Potency,[3],1.75 µM (active)
same,Potency,[12],158 µM (active)
same,Potency,[13],28.2 µM (active)
same,Potency,[4],inactive
same,Potency,[5],inactive
same,Potency,[7],inactive
same,outcome,[14],inactive
same,outcome,[15],inactive
same,Potency,[16],55.5 µM (active)
Cc1cccc(OCC(=O)Nc2ccc(C(=O)OCc3cc(=O)n4nc(C5CC5)sc4n3)cc2)c1,Potency,Furin (Homo sapiens),inactive
same,Potency,[6],inactive
C=CC(C)(C)c1[nH]c2ccccc2c1C1=C(O)C(=O)C(c2c[nH]c3c(CC=C(C)C)cccc23)=C(O)C1=O,Potency,[17],25.1 µM (active)
same,Potency,[8],> 46 µM
same,Potency,[9],> 46 µM
same,Potency,[18],6.31 µM (active)
same,Potency,[10],inactive
same,Potency,[19],0.0063 µM (active)
same,Potency,[20],1.26 µM (active)
same,Potency,[11],inactive
same,Potency,Furin (Homo sapiens),inactive
same,Potency,[3],49.4 µM (active)
same,Potency,[12],11.2 µM (active)
same,Potency,[13],0.631 µM (active)
same,Potency,[4],inactive
same,Potency,[5],inactive
same,Potency,[7],inactive
same,Potency,[21],4.98 µM (active)
same,outcome,[14],inactive
same,Potency,[22],inactive
Cc1nn2c(=O)cc(COC(=O)c3ccc(NC(=O)c4ccc(C(C)(C)C)cc4)cc3)nc2s1,Potency,Furin (Homo sapiens),52.7 µM (active)
same,Potency,[3],39.8 µM (active)
Cc1cccc(C(=O)Nc2ccc(C(=O)OCc3cc(=O)n4c5c(sc4n3)CCCC5)cc2)c1,Potency,Furin (Homo sapiens),46.9 µM (active)
same,Potency,[3],inactive
same,Potency,[6],inactive
COc1ccccc1N1CCN(CC2CN3C(=O)N(C)c4ccccc4C3=N2)CC1 (stereo not given),Potency,[23],inactive
Nc1ncnc2c1ncn2C1C[C@H](O)[C@@H](CO)O1 (stereo not given in full),Potency,[23],inactive
O=C(O)c1cc(Oc2ccc([N+](=O)[O-])cc2)cc(Oc2ccc([N+](=O)[O-])cc2)c1,Potency,[23],inactive
CCCCC/C=C\C[C@@H](O)/C=C/C=C/C=C\[C@@H](O)CCCC(=O)O,"activity change, negative = inhibition",[23],25.7% [at 0.59 µM]
O=c1ccn([C@@H]2O[C@H](COP(=O)(O)O)[C@@H](O)[C@H]2O)c(=O)[nH]1,Potency,[23],inactive
Nc1ncnc2c1cnn2-c1ccccc1,Potency,[23],inactive
CC(C)=CCC/C(C)=C/CC/C(C)=C/CC[C@]1(C)CCc2c(C)c(O)c(C)c(C)c2O1,"activity change, negative = inhibition",[23],0.636% [at 6.83 µM]
CN(C)[C@@H]1C(=O)C(C(=O)NCN2CCCC2)=C(O)[C@@]2(O)C(=O)C3=C(O)c4c(O)cccc4[C@@](C)(O)[C@H]3C[C@@H]12,Potency,[2],9.61 µM (active)
same,Potency,[3],1.97 µM (active)
same,Potency,[4],inactive
same,Potency,[5],inactive
same,Potency,[7],inactive
